Results reported in PubChem BioAssay (NCI).
Compounds without any hit were thinned out: in the full panel of roughly 83,000, 20% have a hit.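 In brief: 96-well plates, 48 h treatment, single concentration, percent growth endpoint.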 Active and inactive are the calls of the source. The calls were made as follows: active = growth percent below 10; inactive = the rest.

What follows are compounds tested on NCI-H522 lung (assay: NCI-60 one-dose screen, 48 h (100 = growth as untreated, 0 = no growth, -100 = all killed)). Conditions: 10 µM unless noted.
For `O=C(Nc1ccc2ncnc(Nc3cccc(C(F)(F)F)c3)c2c1)c1cccs1`, the growth was 33.8% (inactive). For `O=C1[C@@H](OS(=O)(=O)CC(F)(F)F)[C@H](c2ccc(F)cn2)N1c1cc2c3ccccc3ccc2c2ccccc12`, the growth was 35.7% (inactive). In the case of `COc1cc2cc(c1Cl)N(C)C(=O)C[C@H](OC(=O)[C@H](C)N(C)C(=O)CCS)C[C@]1(C)O[C@H]1[C@H](C)[C@@H]1C[C@@](O)(NC(=O)O1)[C@H](OC)/C=C/C=C(\C)C2`, the growth is reported as -31.2% (active). `COc1cc(/C=C/C(=O)c2cccs2)ccc1OCc1ccc(Cl)nc1` was tested, and the growth was 86.1% (inactive). `COc1cc(/C=C/C(=O)/C=C/c2cc3ccc(Cl)cc3[nH]c2=O)ccc1O` was tested, and the growth was 66.4% (inactive). In the case of `COc1ccc(/C=C/C(=O)/C=C(/C=C/c2ccc(OC)c(OC)c2)OB(F)F)cc1OC`, the growth is reported as -32.4% (active). For `COc1cc(/C=C/C(=O)/C=C/c2cc3ccc(Cl)cc3n(Cc3ccccc3)c2=O)ccc1O`, the growth was -37.6% (active). `C=C(C)[C@@H]1CC[C@]2(C(=O)OCCCC[P+](c3ccccc3)(c3ccccc3)c3ccccc3)CC[C@]3(C)[C@H](CC[C@@H]4[C@@]5(C)CC[C@H](OC(=O)C(Cl)Cl)C(C)(C)[C@@H]5CC[C@]43C)[C@@H]12` was tested, and the growth was -38.3% (active). In the case of `COc1ccc(C(=S)c2cc(OC)c(OC)c(OC)c2)cc1OC(=O)CCl`, the growth is reported as 12.9% (inactive). In the case of `CNCc1cccc2c1OCCOCCOCCN(CCN1CCOCC1)S(=O)(=O)c1ccc(cc1)-c1cnc(N)c(n1)C(=O)N2`, the growth is reported as 49% (inactive). `COc1ccc2[nH]c(=O)c(/C=C/C(=O)/C=C/c3ccc(O)c(OC)c3)cc2c1` was tested, and the growth was 29% (inactive). With `Fc1ccc(N/N=C/c2ccc(-n3cccn3)cc2)cc1` the growth was 77.2% (inactive). `COc1cc(F)c(-c2nc3c(C)cccc3n2Cc2c(F)cccc2F)c(F)c1` was tested, and the growth was 73.4% (inactive). For `Cc1nc(C)c(C)nc1C`, the growth was 84.6% (inactive). In the case of `Oc1ccc(CNNc2ccnc3c(O)cccc23)c2cccnc12`, the growth is reported as 13% (inactive). For `N#Cc1ccc(N2Cc3cc(Cl)ccc3OC3=C2C(=O)N(Cc2ccccc2)C3=O)cc1`, the growth was -57.2% (active). `CC(=O)OCC1SC(OC(C)=O)C(NC(=O)/C=C/CCl)C(OC(C)=O)C1OC(C)=O` (configuration not stated) was tested, and the growth was -9.03% (active). In the case of `S=C(Nc1ccccc1)c1ccccn1`, the growth is reported as 74.4% (inactive). With `COc1cc(C(C)c2ccc3c(ccn3C)c2)cc(OC)c1OC` (configuration not stated) the growth was 11.3% (inactive). `COc1cc(C2=NN(C(C)=O)C(c3cccc(Nc4ccnc5cc(C(F)(F)F)ccc45)c3)C2)cc(OC)c1OC` (configuration not stated) was tested, and the growth was 55.7% (inactive). With `CC(C)CSc1nc(Nc2ccccc2)c(C#N)c(-c2ccc(F)cc2)n1` the growth was 59.1% (inactive). In the case of `C[C@H]1[C@H](C)CC[C@]2(C(=O)OCCCC[P+](c3ccccc3)(c3ccccc3)c3ccccc3)CC[C@]3(C)C(=CC[C@@H]4[C@@]5(C)CC[C@H](OC(=O)C(Cl)Cl)C(C)(C)[C@@H]5CC[C@]43C)[C@H]12`, the growth is reported as -55% (active). `CC(/C=C/c1ccccc1)=N/NC(=O)c1ccncc1` was tested, and the growth was 92.9% (inactive). With `O=C(O)c1cn(C2CC2)c2cc(N3CCN(C(=O)CSc4nnc(-c5ccc(Cl)cc5)n4-c4ccccc4)CC3)c(F)cc2c1=O` the growth was 72.7% (inactive). For `C1=CC2=CC=C3C=CC=C4C(c5nc6c7ccccc7c7ccccc7c6[nH]5)=CC(=C1)C2C34` (configuration not stated), the growth was 82.5% (inactive). `Nc1c(C(=O)Nc2ccccc2)sc2nc3c(cc12)CN(C(=O)OCc1ccccc1)CC3` was tested, and the growth was 35.6% (inactive). `Cc1cccc(C)c1NC(=O)CN(CC(C)C)CC(O)COc1ccccc1` (configuration not stated) was tested, and the growth was 82.3% (inactive). For `C=C(C)[C@@H]1CCC=C2CC[C@]3(C)[C@H](CC[C@@H]4[C@@]5(C)CCCNC(C)(C)[C@@H]5CC[C@]43C)[C@H]21`, the growth was 66.7% (inactive). For `COC(=O)/C=C/c1cc(OC(C)=O)c2c(c1)C(C(=O)OC)C(c1ccc(OC(C)=O)c(OC(C)=O)c1)O2` (configuration not stated), the growth was -20.8% (active). `COc1ccc(-c2[nH]c3ccccc3c2C=C(C#N)C#N)cc1` was tested, and the growth was -48.5% (active). With `COc1ccc(-c2nnc(N3CCN(C(=O)CN4CCN(c5ccccc5)CC4)CC3)nc2-c2ccc(OC)cc2)cc1` the growth was 14.2% (inactive). With `O=c1[nH]c2ccccc2cc1-c1nc2ccc(Cl)cc2[nH]1` the growth was 38.2% (inactive). `O=C(NC[C@H](O)CN1CCc2ccccc2C1)c1cc(NC2COC2)ncn1` was tested, and the growth was 92% (inactive). In the case of `COC1=CC2C=C(C3N(c4ccccc4)NC(=O)[C@@H]4CCCN34)C(=O)NC2C=C1` (some centres not stated), the growth is reported as 87.6% (inactive). `C#C[C@@]1(O)[C@@H](CO)O[C@@H](n2cc(-c3ccco3)c3c(N)ncnc32)[C@@H]1O` was tested, and the growth was 61.7% (inactive). With `Cc1[nH]c(N=Nc2ccccc2)nc1N=Nc1ccccc1` the growth was -17.5% (active). `COc1ccc(Nc2nc(SCC(C)C)nc(-c3ccc(F)cc3)c2C#N)cc1` was tested, and the growth was 35.5% (inactive).
